This experiment is described as follows: cell-based, strain KU V3526, counter-screen (AID 602242). On the technique in general: Counterscreens check selectivity or assay interference.

Each structure is given as a SMILES string. Results with a measured potency or affinity are listed apart. Calls of active or inactive are those of the source. How the calls were made is not given here.

On to `O=C(Oc1ccc2ccccc2c1Br)N1CCCCCC1`, for which the call was inactive.
Regarding `O=c1c2cc([N+](=O)[O-])ccc2nc(CN2CCN(c3ccccc3)CC2)n1-c1ccccc1F`, the result was inactive.

Values taken from PubChem BioAssay AID602242 (Southern Research Specialized Biocontainment Screening …, 2012).
